According to the supplement of paper PMC9694430:

Tested on: LOC_OS03G04050-cb001
Experiment: thermal shift delta Tm vs DMSO control; higher = stronger stabilization (binding)
Conditions: 12.5 µM; protein concentration 2 µM
Procedure, shortened: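 Heating from 25°C to 95°C at 0.05°C/s, fluorescence was recorded for 19.5 μl wells of 2 μM E. coli-expressed, purified rice kinase domain in 100 mM potassium phosphate pH 7.5, 150 mM NaCl, 10% glycerol and 5 × SYPRO Orange with compound in DMSO. Boltzmann fits gave melting temperatures for this differential scanning fluorimetry assay. The shift reported is the mean of three replicates against the DMSO-only protein.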
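Also: purified Escherichia coli-expressed rice kinase domain construct.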

Row | Structure (SMILES) | thermal shift delta Tm
1 | COc1cc(Nc2ncc(F)c(Nc3ccc4c(n3)NC(=O)C(C)(C)O4)n2)cc(OC)c1OC [R406 (free base)] | 0.5 °C
2 | Cc1ccc(S(=O)(=O)/C=C/C#N)cc1 | 0.67 °C
3 | O=c1c(O)c(-c2ccc(O)c(O)c2)oc2cc(O)cc(O)c12 [Quercetin] | 0.73 °C
4 | C[C@H]1CNC(=O)c2cnn3ccc(nc23)N[C@H](C)c2cc(F)ccc2O1 | 0.53 °C
5 | C[C@@H](Nc1cc(F)cc(F)c1)c1cc(C(=O)N(C)C)cc2c(=O)cc(N3CCOCC3)oc12 | 0.03 °C
6 | Nc1cccc(-c2cc3c(Oc4cccc(O)c4)ncnc3[nH]2)c1 | 0.45 °C
7 | CC[C@H](CO)Nc1nc(NCc2ccccc2)c2ncn(C(C)C)c2n1 [Roscovitine (Seliciclib,CYC202)] | 0.22 °C
8 | CCn1c(=O)c(-c2ccc(Cl)cc2Cl)cc2cnc(Nc3ccc(N4CCNCC4)c(F)c3)nc21 | -0.88 °C
9 | Cc1c[nH]c2nc(Nc3ccc(N4CCN(C)CC4)c(F)c3)nc(-c3cccc(CC#N)c3)c12 | 0.91 °C
10 | N#C/C(=C(/N)Sc1ccc(N)cc1)c1ccccc1C(F)(F)F | 0.54 °C
11 | FC(F)(F)c1ccc(CNc2ccc(Cc3c[nH]c4ncc(Cl)cc34)cn2)cn1 [Pexidartinib (PLX3397)] | 0.27 °C
12 | COc1cc(N2CCC(N(C)C)CC2)ccc1Nc1ncc(Cl)c(Nc2ccccc2P(C)(C)=O)n1 | 0.53 °C
13 | CCN(CC)CCNC(=O)c1c(C)[nH]c(/C=C2\C(=O)Nc3ccc(F)cc32)c1C [Sunitinib Malate] | 0.23 °C
14 | CCC(=O)Nc1cccc(Oc2nc(Nc3ccc(N4CCN(C)CC4)cc3OC)ncc2Cl)c1 | 0.41 °C
15 | Cn1c(Nc2ccc(C(F)(F)F)cc2)nc2cc(Oc3ccnc(-c4ncc(C(F)(F)F)[nH]4)c3)ccc21 | 0.84 °C
16 | CCOc1cc(N2CCC(O)CC2)ccc1Nc1ncc2c(n1)N(C)c1ccccc1C(=O)N2C | 0.11 °C
17 | O=C(O)c1ccc(Nc2ncc3c(n2)-c2ccc(Cl)cc2C(c2c(F)cccc2F)=NC3)cc1 | 0.54 °C
18 | C[C@@H]1CN(C(=O)c2ccc(NC(=O)c3cc(O[C@H](C)c4c(Cl)ccc(F)c4Cl)c(N)nn3)cc2)C[C@H](C)N1 [Ensartinib (X-396)] | -0.25 °C
19 | COc1ccc(F)c(F)c1C(=O)c1cnc(NC2CCN(S(C)(=O)=O)CC2)nc1N | 0.26 °C
20 | N#Cc1cnc(Nc2cc(NC[C@H]3CNCCO3)c(C(F)(F)F)cn2)cn1 | 0.6 °C
21 | O=c1nc(N2CCOCC2)oc2c(-c3cccc4c3sc3ccccc34)cccc12 | -0.14 °C
22 | Cc1nc(Nc2ncc(C(=O)Nc3c(C)cccc3Cl)s2)cc(N2CCN(CCO)CC2)n1 [Dasatinib] | 0.29 °C
23 | Cc1cc(Nc2cc(N3CCN(C)CC3)nc(/C=C/c3ccccc3)n2)n[nH]1 [ENMD-2076 L-(+)-Tartaric acid] | 0.44 °C
